Results reported in PubChem BioAssay AID485317 (Broad Institute, 2010).
About 11,000 (3.8%) of roughly 290,000 compounds were called active. What follows is part of a selection rich in actives, with near analogues and random picks from the rest. Values without a mark were called inactive.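 How the source made its calls: active means mean replicate inhibition above about 79%, with every replicate also reaching it (limit read from the data); inconclusive means only one of the two criteria met; inactive means mean below limit and not every replicate reaching it.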

Target: FAD-linked sulfhydryl oxidase ALR (Homo sapiens) (UniProt P55789)
Test: inhibitors of human ALR sulfhydryl oxidase, primary screen, biochemical, H2O2 detection, HRP-luminol luminescence, single point (AID 485317)
Conditions: purified ALR, DTT oxidation, hits give high values, concentration not given here

FAD-linked sulfhydryl oxidase ALR (Homo sapiens), sequence (P55789 whole entry, looked up): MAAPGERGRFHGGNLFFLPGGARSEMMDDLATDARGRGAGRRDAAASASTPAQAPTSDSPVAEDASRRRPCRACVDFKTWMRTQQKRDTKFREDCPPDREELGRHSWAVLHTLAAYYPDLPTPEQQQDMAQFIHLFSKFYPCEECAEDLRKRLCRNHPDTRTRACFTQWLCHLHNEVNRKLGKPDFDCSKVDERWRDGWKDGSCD

Compound	inhibition
COC(=O)c1c(NC(=O)C2CC(C)=C(C)CC2C(=O)O)sc2c1CCCCC2 (stereo unspecified)	94.2% (active)
Cc1ccc(NC(=O)C2CC2)cc1S(=O)(=O)N1CCOCC1	-0.606%
Cn1cccc1C(=O)NNC(=O)COc1ccc(Br)cc1	-4.16%
CC(=O)N1CCCc2cc(S(=O)(=O)CCC(=O)N3CCN(c4ccccc4)CC3)ccc21	61.3%
Cc1c(O)c(C)c2c(c1O)C(=O)C[C@@H](c1ccccc1)O2	2.46%
COc1cc(C(=S)NC2CCCCC2)ccc1O	98.5% (active)
Cc1ccc(-c2nn(-c3ccc(F)cc3)cc2C(=O)NCC(c2cccs2)N2CCOCC2)cc1 (stereo unspecified)	-3.7%
Cc1onc(-c2c(F)cccc2Cl)c1C(=O)OCC(=O)N1C(C)CCCC1C (stereo unspecified)	-4.37%
COc1ccccc1OCCCCCCN1CCN(C)CC1	-12.6%
Cc1ccccc1-n1c(SCC(=O)Nc2cccc3ccccc23)nc(O)cc1=O	59.8%
Cc1cc(Br)ccc1NC(=O)CN(C)C(=O)CN1C(=O)NC2(CCCC2)C1=O	-8.04%
N#Cc1nc(-c2cccc3ccccc23)oc1N	0.469%
Cc1cccc(-c2nc(CS(=O)CC(=O)NC(C)CCc3ccccc3)c(C)o2)c1 (stereo unspecified)	92% (active)
Cc1ccc(-c2cc(C(=O)N/N=C/C=C/c3ccccc3)n[nH]2)o1	-7.61%
O=C(/C=C/c1cccc([N+](=O)[O-])c1)NCCSCc1ccco1	98.5% (active)
Cc1nn(-c2ccccn2)c2c1C(c1ccncc1)C1=C(CC(C)(C)CC1=O)N2 (stereo unspecified)	16%
C=CC[C@@H](CC(=O)N[C@@H](CO)Cc1ccccc1)C(=O)NCCOC(=O)[C@@H](CC=C)CC(=O)OC(C)(C)C	0.56%
O=C(Cn1nc(Cc2cccnc2)c2ccccc2c1=O)NCC1COc2ccccc2O1 (stereo unspecified)	-6%
C#CCNC(=O)[C@H](Cc1ccc(C(=O)c2ccccc2)cc1)NC(=O)OC(C)(C)C	-2.67%
COc1ccc(-c2onc3ccc(C(C)=O)cc23)cc1	-6.5%
Cc1ccc(S(=O)(=O)NC2CCCCCC2)cc1	-3.36%
CN(C)CCCNC(=O)c1ccc2[nH]c3ccccc3c2c1	-6.4%
CCCc1nc2c(c(=O)c3ccccc3n2C)c(=O)n1-c1cc(C)cc(C)c1	9.11%

Compound	inhibition
Cc1cccc(C(=O)Nc2ccc3c(c2)C(=O)N(CC(C)C)C3=O)c1	-20.8%
O=C(CSc1nc(C2CC2)nc2ccccc12)Nc1ccc2c(c1)OCCO2	40.9%
COc1cccc(N2CCN(c3ccc4nnc(CCC(=O)N5CCN(C)CC5)n4n3)CC2)c1	98.2% (active)
COC(=O)c1nc(NC(=O)c2ccccc2)n[nH]1	97.4% (active)
O=C(CN1CCN(c2ccccn2)CC1)Nc1ccc(Br)cc1	-8.03%
Fc1ccccc1/C=N/Nc1cc(N2CCCCC2)ncn1	-6.88%
Cc1cc(C)n(-c2ccc(C(=O)O)cc2[N+](=O)[O-])n1	-3.49%
O=C(CN1CCN(c2ccc(Cl)cc2)CC1)c1ccccc1	4.7%
O=C(COC(=O)COc1ccccc1F)Nc1cccc(S(=O)(=O)N2CCCCC2)c1	-10.2%
CCCCN1C(N)=NC[C@@H]1CC1CCCCC1	98.3% (active)
CC1(C)O[C@@H]2CC3C4C[C@H](F)C5=CC(=O)C=CC5(C)C4C(O)CC3(C)[C@]2(C(=O)CO)O1 (stereo partly specified)	-6.73%
CO/N=C(\C(=O)N[C@@H]1C(=O)N2C(C(=O)O)=C(COC(C)=O)CS[C@H]12)c1csc(N)n1 (stereo in doubt)	-8.83%
CC(C)COc1ccc(C(=O)NNC(=O)CCC(=O)c2cccs2)cc1	-17.3%
CN(C)S(=O)(=O)c1ccc(C(=O)NCC2(N3CCOCC3)CCCCC2)cc1	-19.4%
CC(C(=O)N(C)CC(=O)Nc1ccccc1C(F)(F)F)N1C(=O)c2ccccc2C1=O (stereo unspecified)	-4.96%
COc1cccc(-c2ccc3c(c2)S(=O)(=O)c2cccc(C(=O)O)c2C3=O)c1OC	-0.409%
O=C(NNC(=O)c1ccc(-n2cncn2)c([N+](=O)[O-])c1)c1ccccc1	-16.9%
CCOCc1c(C(=O)N2CCN(Cc3ccc(Br)s3)CC2)oc2ccccc12	1.34%
O=C(Nc1cc(S(=O)(=O)Nc2ccc(Cl)cc2)ccc1O)c1ccc(F)cc1F	-4.12%
COc1cc(OC)cc(C(=O)NNC(=O)CNC(=O)c2ccc(Br)o2)c1	7.85%
CC(C)(C)c1ccc(Oc2ccc(N)cc2)cc1	98.6% (active)
Cc1ccc(C)c2c1cc(C)c1nnc(SCC(=O)Nc3cccc(C(=O)O)c3)n12	3.23%
COc1cc(/C=C/C(=O)OCC(=O)c2ccccc2)cc(OC)c1OC	3.07%

Compound	inhibition
COc1ccccc1N1CCN(/N=C/c2ccc(O)cc2O)CC1	1.54%
CN(C(=O)COC(=O)Cc1ccccc1[N+](=O)[O-])C1CCS(=O)(=O)C1 (stereo unspecified)	-19.5%
CC(C)Cn1c(CCC(=O)O)ccc1-c1cccs1	98.9% (active)
O=C(C1Cc2ccccc2CN1C(=O)c1ccco1)N1CCN(c2ccccc2)CC1 (stereo unspecified)	50.3%
O=C1CCc2cc(S(=O)(=O)Nc3ccc(C(F)(F)F)cc3)cc3c2N1CC3	-0.668%
CCOc1ccc(NC(=O)CN(C)C(=O)c2c(C)noc2C)cc1OCC	-5.01%
Nc1c(C(=O)Nc2ccc3c(c2)OCCO3)nnn1Cc1ccccc1	-23.5%
CCc1ccc(OC(C)C(=O)Nc2ccc(S(=O)(=O)Nc3cc(C)on3)cc2)cc1 (stereo unspecified)	9.12%
CCCCN(CC)CCCNC(=O)CS(=O)(=O)Cc1nc(-c2cccc(OC)c2)oc1C	98.8% (active)
CCN(CC)CCCSc1nc2ccccc2s1	-9.41%
O=C(Cn1cnc2c(nnn2-c2ccccc2)c1=O)N1CCC(Cc2ccccc2)CC1	-5.43%
CCOC(=O)Cc1csc(NC(=O)CSc2nnc(-c3cccnc3)n2Cc2ccco2)n1	-5.11%
COc1ccccc1NC(=O)COC(=O)CNC(=O)C1CCCCC1	-0.565%
COc1ccc(NC(=O)CSCc2ccc([N+](=O)[O-])cc2)cc1OC	-0.226%
COc1ccc2cc(C(=O)NCC3CCCO3)[nH]c2c1 (stereo unspecified)	-17.8%
COc1ccc(-c2cc(C(=O)N(C)CC(=O)Nc3ccccc3Cl)c3ccccc3n2)cc1OC	-3.41%
CC(NS(=O)(=O)c1ccc(OCC(=O)N2CCCC2)cc1)c1ccccc1 (stereo unspecified)	-2.54%
O=C(CSCc1ccc([N+](=O)[O-])cc1)NCCSCc1ccccc1	-10.2%
Cc1ccc(C2CC(=O)NC(SCC(=O)OCc3ccccc3)=C2C#N)o1 (stereo unspecified)	98.4% (active)
COc1cccc2sc(NNC(=O)c3nc4ccccc4s3)nc12	93.7% (active)
Cc1csc(NC(=O)CSc2ccc(-c3ccc(F)cc3)nn2)n1	-12.2%
CCCCNC(=O)C(=O)c1ccccc1NC(C)=O	-1.84%
Cc1ccc(NC(=O)C(C)Sc2nnc(C3CC3)n2C2CC2)cc1S(=O)(=O)N1CCOCC1 (stereo unspecified)	96.1% (active)

Compound	inhibition
COc1cccc(NC(=O)CN(C)C(=O)CSC(=S)N2CCCC2)c1	-14.6%
COc1cc(/C=N/n2c(C)n[nH]c2=S)ccc1OCc1ccccc1	97% (active)
COc1cc(C=NNC(=O)c2cccnc2)ccc1OC(=O)c1ccccc1F	20.1%
Cc1cc(C(=O)OCC(=O)Nc2nccs2)c2ccccc2n1	-1.42%
Cc1cc(C(=O)CC#N)c(C)n1CC(F)(F)F	94.8% (active)
Clc1ccc(CN2CCN(/N=C/c3cccnc3)CC2)cc1	14.2%
CN(CC(=O)NC1CCN(Cc2ccccc2)CC1)S(=O)(=O)c1ccc(Cl)s1	-2.03%
CCc1ccc(/C=C2\SC(N3CCOCC3)=NC2=O)cc1	-8.77%
O=C1CN(C(=O)COC(=O)/C=C/c2ccc(F)cc2)c2ccccc2N1	-2.48%
Cn1c(CC2Sc3ccccc3NC2=O)nnc1SCC(=O)c1ccc(Cl)cc1 (stereo unspecified)	92.8% (active)
CC(=O)NC(CC(=O)Nc1ccc(S(=O)(=O)N2CCOCC2)cc1)c1ccccc1 (stereo unspecified)	-5.33%
CC(C)(C)OC(=O)C[C@@H]1C/C=C\C[C@@H](CC(=O)N[C@@H](CO)Cc2ccccc2)C(=O)N2CCC[C@H]2COC1=O	-8.71%
Cc1ccc(-c2cc(C(=O)NC3CCN(Cc4ccccc4)CC3)c3ccccc3n2)cc1	1.58%
CN(CC(=O)NCCc1ccc(S(N)(=O)=O)cc1)CC(=O)Nc1ccc(Cl)cc1	-9.18%
N#C/C(=C\c1ccc(-c2cccc([N+](=O)[O-])c2)o1)C(=O)NCCN1CCOCC1	-9.22%
O=c1[nH]c(SCc2cccc(F)c2)nc2ccccc12	-17.9%
Cc1ccc([C@@H]2CC=C(C(=O)O)[C@H](c3cccc(Cl)c3)N2S(=O)(=O)c2ccc(C)cc2)cc1	4.58%
O=C1C=CN2CCCC2CC1 (stereo unspecified)	-8.59%
CN=C(Nc1cccc(S(=O)(=O)N2CCOCC2)c1)c1ccccc1	-1.77%
COc1ccc(-c2cc(C(=O)Nc3ccccc3O)c3ccccc3n2)cc1	-22.7%
O=C1N[C@H](Cc2c[nH]c3ccccc23)COC(=O)[C@H](Cc2ccc(F)cc2)C/C=C\C[C@H]1CC(=O)N(CCO)Cc1ccccc1	-0.125%
CCOC(=O)c1sc(NC(=O)C2CSC3(C)CCC(=O)N23)nc1C (stereo unspecified)	-0.227%
